IL1B NFkB pot: enhancers of NFkB p65 translocation in HUVEC – imaging, IL-1B stimulus, high-content imaging, primary screen; 94,000 tested, 0.3% active; activation, % at 2 µM; HUVEC IL-1B NFkB p65 nuclear translocation imaging; AID 819, 2007;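 active = activation above 40%, about the mean plus 3 SD, also judged a hit on visual image review; inconclusive = activation above 40% but not a hit on visual review; inactive = activation not above 40% and no visual hit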;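 note: percent activation is computed from the nuclear over cytoplasmic p65 intensity ratio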
HUVEC tox IL1B: cytotoxicity in IL-1B stimulated HUVEC, primary screen, cytotoxicity control for IL-1B NFkB translocation project, imaging, Hoechst nuclear count, IL-1B stimulus | HUVEC cell count loss | cell count reduction, % at 2 µM | 94,000 tested, 0.41% active | AID 845, 2007;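 active = cell count reduction more than 3 SD above the screen-wide mean, cut at about 70% in these data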;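 note: normalized per plate to untreated control cells as the no-loss baseline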
NFkB transloc inh: inhibitors of IL-1B driven NFkB p65 nuclear import, primary screen, imaging, HUVEC, IL-1B stimulus, high-content imaging | AID 796, 2007 | 94,000 tested, 0.43% active | HUVEC IL-1B NFkB p65 nuclear translocation imaging | inhibition, % at 2 µM;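 active = inhibition above about 30% together with a positive call from visual inspection of the well image, limit read from the data; inconclusive = inhibition above a set limit but visual check negative; inactive = inhibition not above a set limit, visual check negative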;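 note: nuclear over cytoplasmic p65 intensity ratio measured by imaging; 0% = IL-1B stimulated DMSO wells and 100% = unstimulated DMSO wells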
Measles CPE: compounds protecting cells from measles virus cytopathic effect, primary screen, measles RdRp inhibitor project, single point, MLSMR library, absorbance; Measles virus-infected cells, CPE protection; protection (pct of control), % at 4 µM; 140,000 tested, 1.5% active; in the data active = protection mostly above about 24%, no sharp cut-off; inactive = mostly below about 26%
Starred values were filed as active, the others as inactive. An excerpt weighted towards active compounds, which were near 2.1% of everything screened.

Screening O=C(CSc1nc(O)cc(=O)[nH]1)N1CCCc2ccccc21 returned IL1B NFkB pot 3, HUVEC tox IL1B -7, NFkB transloc inh -3 and Measles CPE 48*.
CCCC(=O)Nc1ccc(NC(=O)c2ccco2)cn1 was read as IL1B NFkB pot 27, HUVEC tox IL1B -9, NFkB transloc inh -27 and Measles CPE 36.
Screening O=C(CSc1ccc2ccccc2c1)Nn1cnnc1 returned IL1B NFkB pot 50*, HUVEC tox IL1B 7, NFkB transloc inh -50 and Measles CPE 14.
`CC(C)C(=O)Nc1ccc(NC(=O)c2ccco2)cn1` gave Measles CPE 55*.
`CC(C)CC(=O)NC1(C(F)(F)F)C(=O)N(Cc2ccccc2)C2=C1C(=O)CC(C)(C)C2` (stereo not given) gave IL1B NFkB pot -33, HUVEC tox IL1B -38, NFkB transloc inh 33* and Measles CPE 14.
Screening CCOC(=O)CSc1nnc(-c2ccco2)n1-c1ccc(C)cc1 returned IL1B NFkB pot 7, HUVEC tox IL1B -27, NFkB transloc inh -7 and Measles CPE 38*.
CC(=O)c1ccc(NS(=O)(=O)c2cccc(C)c2)cc1 was read as IL1B NFkB pot 1, HUVEC tox IL1B 2, NFkB transloc inh -1 and Measles CPE 41*.
COc1ccc(C(NC(=O)CNC(C)=O)C(=O)Nc2ccc3c(c2)OCCO3)cc1 (stereo not given) was read as IL1B NFkB pot 13, HUVEC tox IL1B -21, NFkB transloc inh -10 and Measles CPE 17.
Screening CN(C)CC(C)(C)CNS(=O)(=O)c1cccc2nsnc12 returned Measles CPE 1.
CCCN(Cc1cc2cccc(C)c2[nH]c1=O)C(=O)c1cccc(OC)c1 was read as IL1B NFkB pot -95, HUVEC tox IL1B 92* and NFkB transloc inh 95*.
`O=C(COC(=O)C1CC(O)CN1C(=O)Oc1ccccc1)c1ccc(Br)cc1` (stereo not given) gave Measles CPE 6.
For Cc1ccsc1C(=O)NNC(=O)C1CC=CCC1C(=O)O (stereo not given) the results were Measles CPE 9.
Screening CC(=O)Nc1cccc(-c2csc(Nc3ccc(C)cn3)n2)c1 returned Measles CPE 53*.
COc1cccc(C2CC(c3ccccc3Cl)n3ncnc3N2)c1 (stereo not given) was read as Measles CPE 6.
`O=C(Nc1ccc(Cn2cccn2)cc1)c1ccc(COc2cccc(Br)c2)cc1` gave IL1B NFkB pot 57*, HUVEC tox IL1B 1, NFkB transloc inh -57 and Measles CPE 4.
Screening Cc1cc(NS(=O)(=O)c2ccc(NC(=O)CCCOc3ccccc3)cc2)no1 returned IL1B NFkB pot 45*, HUVEC tox IL1B 9, NFkB transloc inh -45 and Measles CPE 10.
Screening Cc1ccc(Nc2cc(C)nn2-c2nc(C)cc(C)n2)cc1 returned IL1B NFkB pot 23, HUVEC tox IL1B 11, NFkB transloc inh -23 and Measles CPE 6.
Screening O=C(O)c1ccc(CSc2nc(-c3ccc(Cl)cc3)cc(C(F)(F)F)n2)cc1 returned IL1B NFkB pot 13, HUVEC tox IL1B -31, NFkB transloc inh -13 and Measles CPE 2.
Cc1cc(C)c(S(=O)(=O)N2CCCOC2CNC(=O)C(=O)NCCc2c[nH]c3ccccc23)c(C)c1 (stereo not given) was read as Measles CPE 3.
O=C(NCC(c1cccnc1)N1CCOCC1)c1ccc2c(c1)OCO2 (stereo not given) was read as IL1B NFkB pot -36, HUVEC tox IL1B -32, NFkB transloc inh 36* and Measles CPE 14.
Screening CC(NC(=S)Nc1ccccc1Cl)C(c1cccs1)N1CCCC1 (stereo not given) returned Measles CPE 9.
Screening C=CCc1cccc2cc(C(=O)OCC(=O)c3ccccc3)c(=O)oc12 returned IL1B NFkB pot 10, HUVEC tox IL1B 86*, NFkB transloc inh -10 and Measles CPE 9.
`Cc1ccc2[nH]c(=O)c(N3CCOCC3)c(-c3ccccc3)c2c1` gave IL1B NFkB pot -2, HUVEC tox IL1B -29, NFkB transloc inh 2 and Measles CPE 78*.
COC(=O)CC(N)c1ccc(OC)c2ccccc12 (stereo not given) was read as IL1B NFkB pot -11, HUVEC tox IL1B 16, NFkB transloc inh 11 and Measles CPE 12.
For COc1ccc(OCC(=O)c2c(O)c3ccccc3oc2=O)cc1 the results were IL1B NFkB pot -13, HUVEC tox IL1B 94*, NFkB transloc inh 13 and Measles CPE 27.
NC(=S)Cc1nc2n(n1)Cc1ccccc1-2 was read as IL1B NFkB pot 6, HUVEC tox IL1B -10, NFkB transloc inh -6 and Measles CPE 50*.
For CC[n+]1c(/C=C/C=C/N(C(C)=O)c2ccccc2)sc2ccccc21 the results were IL1B NFkB pot -57, HUVEC tox IL1B 3, NFkB transloc inh 57* and Measles CPE 6.
CCOC(=O)c1nnn(-c2nonc2N)c1-c1ccccc1 was read as IL1B NFkB pot 42*, HUVEC tox IL1B 1, NFkB transloc inh -42 and Measles CPE 5.
Nn1cc(-c2ccccc2)nc1SCC(=O)N1CCN(S(=O)(=O)c2ccc(Cl)cc2)CC1 was read as Measles CPE 23*.
`Cc1cc(C)nc(NS(=O)(=O)c2ccc(N/C=C\C(=O)c3ccc(Cl)cc3)cc2)n1` gave IL1B NFkB pot -2, HUVEC tox IL1B 25, NFkB transloc inh 0 and Measles CPE 4.
O=C(COC(=O)c1ccc(S(=O)(=O)Nc2ccccc2)cc1)NCCN1C(=O)CSC1=O was read as IL1B NFkB pot 2, HUVEC tox IL1B 37, NFkB transloc inh -2 and Measles CPE 4.
For Cc1cccc(C(=O)Nc2ccccc2C(=O)OCc2c(C)noc2C)c1 the results were IL1B NFkB pot -8, HUVEC tox IL1B -2, NFkB transloc inh 8 and Measles CPE 90*.
For CCCOc1ccc(CC(CC(=O)O)(C(=O)O)C(=O)O)cc1 the results were IL1B NFkB pot 13, HUVEC tox IL1B -2, NFkB transloc inh -13 and Measles CPE 46*.
For Cn1c(=O)oc2cc(S(=O)(=O)N3CCCC(C(=O)Nc4nccs4)C3)ccc21 (stereo not given) the results were IL1B NFkB pot 41*, HUVEC tox IL1B 12, NFkB transloc inh -41 and Measles CPE 5.
For O=C(Nc1ccc(C(O)(C(F)(F)F)C(F)(F)F)cc1)c1ccc(Cl)c([N+](=O)[O-])c1 the results were Measles CPE 1.
Screening O=C1NC(c2ccccc2)=C(c2nc3ccccc3s2)C(c2ccc(F)cc2)N1 (stereo not given) returned IL1B NFkB pot 10, HUVEC tox IL1B 5, NFkB transloc inh -10 and Measles CPE 7.
Screening Cc1ccc(C(=O)c2cc([N+](=O)[O-])ccc2N2CCOCC2)cc1C returned Measles CPE 2.
O=C(COC(=O)/C=C/c1ccc2c(c1)OCO2)NC1CC1 was read as Measles CPE 26*.
`Cc1ccsc1C(=O)OC1CCOC1=O` (stereo not given) gave Measles CPE 9.
Screening Cc1cccc(-n2ccnc2SCC(=O)Nc2cc(C)on2)c1 returned IL1B NFkB pot 14, HUVEC tox IL1B 14, NFkB transloc inh -14 and Measles CPE 30*.

Bioassay records: PubChem, several laboratories
